From PubChem BioAssay (Tox21) come the findings set out here.

Molecules are shown by their SMILES. Where “and” joins values, the source holds several entries; their conditions need not be identical. Equal values may be shown once. Results filed as inconclusive are left out. Calls of active or inactive are those of the source. Unless noted, the call rests on the fitted dose curve; in most records, active means well fitted curve in the direction sought with a large enough effect in the repeat runs; inconclusive means weak or mixed curves; inactive means no such curve, though single readings can be large; an effect the other way counts as inactive or inconclusive.

Test [1] is described as follows: qHTS assay to identify small molecule that activate the aryl hydrocarbon receptor (AhR) signaling pathway - cell viability counter screen (AID 743086). Further: nearly all actives have a fitted effect of over 45% in size. Further: potency means the concentration at half of the fitted maximal effect. A digest of the protocol: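 Cytotoxicity counter screen: CellTiter-Fluor signal (30 min, 37 C) in 4000 HepG2 cells/well carrying the DRE-luciferase reporter, following 24 h compound exposure at 37 C.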
A general note: In qHTS, concentration-response curves come from the screen itself.

Test [2] in a line: qHTS assay for small molecule agonists of the antioxidant response element (ARE) signaling pathway (AID 743202; active means well fitted activation curve with a large enough effect in the signal ratio in the repeat runs, not every such curve was filed as active; the % refers to the signal ratio; further: potency means the concentration at half of the fitted maximal effect). The procedure, abridged:
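After 16 hours of compound treatment at 37 C, HepG2 cells with a stably integrated ARE-driven beta-lactamase reporter were loaded 2 hours at room temperature with LiveBLAzer B/G FRET substrate and fluorescence intensity measured.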

Test [3] can be described thus: qHTS assay for small molecule agonists of the antioxidant response element (ARE) signaling pathway - cell viability counter screen (AID 743203; calls by dose curve; further: nearly all actives have a fitted effect of over 55% in size; further: potency means the concentration at half of the fitted maximal effect). The procedure, abridged: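 Parallel cytotoxicity read-out for the ARE-bla screen: HepG2 reporter cells, 16 hrs with compounds, then CellTiter-Glo luminescence.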
The nature of test [4]: qHTS assay for small molecule activators of the heat shock response signaling pathway - cell viability counter screen (AID 743209). Further: nearly all actives have a fitted effect of over 50% in size. A digest of the protocol:
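To flag cytotoxic compounds, HSE-bla HeLa cells plated at 1500 cells/well were dosed for 5 h at 37 C, followed by the reporter FRET read and then CellTiter-Glo, with luminescence recorded 30 min after reagent addition.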

Test [5] in a line: qHTS assay for small molecule activators of the heat shock response signaling pathway (AID 743210; active means well fitted activation curve with a large enough effect in the signal ratio in the repeat runs, with a control signal flat, not every such curve was filed as active; the % refers to the signal ratio; further: series mostly up to about 63 µM). The procedure, abridged:
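Compound exposure lasted 5 h at 37 C in HeLa cells carrying a heat-shock-element-driven beta-lactamase reporter. Read-out: fluorescence intensity after 2.5 h room-temperature loading with LiveBLAzer B/G FRET substrate.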

The nature of test [6]: qHTS assay to identify small molecule agonists of the peroxisome proliferator-activated receptor delta (PPARd) signaling pathway - cell viability counter screen (AID 743211). Further: nearly all actives have a fitted effect of over 55% in size. Further: potency means the concentration at half of the fitted maximal effect. A digest of the protocol: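 Read-out: CellTiter-Glo luminescence, 30 min RT, measured in the same wells as the beta-lactamase reporter. Cells: GeneBLAzer PPAR delta UAS-bla HEK293H, 3000 cells/well, compound exposure 17 h at 37C.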

Test [7] addresses Peroxisome proliferator-activated receptor delta (Homo sapiens) (UniProt Q03181). The test can be described thus: qHTS assay to identify small molecule agonists of the peroxisome proliferator-activated receptor delta (PPARd) signaling pathway (AID 743212; calls by dose curve). A digest of the protocol: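 Beta-lactamase reporter readout: a ratiometric FRET signal from the LiveBLAzer substrate after 2 h at room temperature. Compound exposure at 37 °C in PPARδ-bla HEK293H cells driven by an upstream activator sequence.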

The nature of test [8]: qHTS assay to identify small molecule antagonists of the peroxisome proliferator-activated receptor delta (PPARd) signaling pathway - cell viability counter screen (AID 743213). Further: nearly all actives have a fitted effect of over 50% in size. Further: potency means the concentration at half of the fitted maximal effect. A digest of the protocol:
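PPARd-bla HEK293H cells (3000/well) got compound plus 300 nM L165041 agonist for 17 h at 37 C. Viability in the same wells came from CellTiter-Glo luminescence after 30 min at room temperature.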

Test [9] addresses Peroxisome proliferator-activated receptor delta (Homo sapiens) (UniProt Q03181). Kind of test: qHTS assay to identify small molecule antagonists of the peroxisome proliferator-activated receptor delta (PPARd) signaling pathway (AID 743215; active means well fitted inhibition curve with a large enough effect in the signal ratio in the repeat runs, not every such curve was filed as active; the % refers to the signal ratio;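 further: cells stimulated with agonist L165041 at 300 nM final during compound exposure; series mostly up to about 62 µM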). A digest of the protocol:
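Screen format: qHTS, antagonist mode. HEK293H PPARd-bla cells received compound and 300 nM L165041 (final), 17 h, 37 C. Beta-lactamase detected via FRET substrate fluorescence, 2 h, room temperature.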

Test [10] in a line: qHTS assay to identify small molecule agonists of the farnesoid-X-receptor (FXR) signaling pathway - cell viability counter screen (AID 743218). Further: nearly all actives have a fitted effect of over 45% in size. Further: potency means the concentration at half of the fitted maximal effect. The procedure, abridged: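 Same-well cytotoxicity check on FXR-UAS-bla HEK 293T cells: 5 h attachment, 16 h compound at 37 C, CellTiter-Glo luminescence read at room temperature after 30 min.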
Test [11] can be described thus: qHTS assay to identify small molecule antagonists of the farnesoid-X-receptor (FXR) signaling pathway - cell viability counter screen (AID 743221; active means well fitted cell-killing curve with a large enough effect in the repeat runs, not every such curve was filed as active; further: nearly all actives have a fitted effect of over 50% in size; further: potency means the concentration at half of the fitted maximal effect). The procedure, abridged:
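HEK 293T FXR-bla cells, 5 h pre-incubation; compound + CDCA 50 uM final, 16 h, 37 C; beta-lactamase FRET read first, then CellTiter-Glo luminescence, 30 min RT.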

Test [12] has as its target Vitamin D3 receptor (Homo sapiens) (UniProt P11473). The test can be described thus: qHTS assay to identify small molecule agonists of the vitamin D receptor (VDR) signaling pathway (AID 743222; calls by dose curve). A digest of the protocol:
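Using LiveBLAzer B/G FRET detection, agonism was scored in VDR-bla cells exposed overnight (16 h, 37C) to DMSO-dissolved compounds; substrate incubation was 2 h at room temperature.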

Test [13] can be described thus: qHTS assay to identify small molecule agonists of the vitamin D receptor (VDR) signaling pathway - cell viability counter screen (AID 743224). Further: nearly all actives have a fitted effect of over 50% in size. Further: potency means the concentration at half of the fitted maximal effect. A digest of the protocol:
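Counter screen for cytotoxicity: VDR-bla cells at 2,000 cells/well, 16 h compound exposure, then CellTiter-Glo luminescence after the beta-lactamase measurement.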

Test [14] concerns the target Peroxisome proliferator-activated receptor gamma (Homo sapiens) (UniProt P37231). Kind of test: qHTS assay to identify small molecule agonists of the peroxisome proliferator-activated receptor gamma (PPARg) signaling pathway (AID 743094; active means well fitted activation curve with a large enough effect in the signal ratio in the repeat runs, not every such curve was filed as active; the % refers to the signal ratio). A digest of the protocol: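 Fluorescence-based beta-lactamase readout in HEK293H PPARg UAS-bla cells after 17 h compound exposure (37C) and 1 h B/G FRET substrate incubation at room temperature.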

A short description of test [15]: qHTS assay to identify small molecule antagonists of the peroxisome proliferator-activated receptor gamma (PPARg) signaling pathway - cell viability counter screen (AID 743194). Further: nearly all actives have a fitted effect of over 55% in size. Further: potency means the concentration at half of the fitted maximal effect. A digest of the protocol: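 Viability was measured as CellTiter-Glo luminescence in GeneBLAzer PPARg UAS-bla HEK293H cells. These cells had been exposed 17 h at 37 C to compounds together with rosiglitazone at 50 nM final, with the beta-lactamase readout taken in the same wells.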

Test [16] has as its target Bile acid receptor (Homo sapiens) (UniProt Q96RI1). Kind of test: qHTS assay to identify small molecule antagonists of the farnesoid-X-receptor (FXR) signaling pathway (AID 743217; active means well fitted inhibition curve with a large enough effect in the signal ratio in the repeat runs, not every such curve was filed as active; the % refers to the signal ratio). The procedure, abridged: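 Quantitative HTS, beta-lactamase reporter format: FXR-UAS-bla HEK 293T cells co-treated 16 h at 37 °C with compounds and 50 uM final chenodeoxycholic acid, then read by B/G FRET fluorescence.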

For test [17] the target is unchanged. Kind of test: qHTS assay to identify small molecule agonists of the farnesoid-X-receptor (FXR) signaling pathway (AID 743220; active means well fitted activation curve with a large enough effect in the signal ratio in the repeat runs, not every such curve was filed as active; the % refers to the signal ratio). A digest of the protocol: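 FXR-UAS-bla HEK 293T cells carrying a UAS-driven beta-lactamase reporter were plated for 5 h at 37C/5% CO2, then exposed to DMSO-dissolved Tox21 10K compounds for 16 h at 37C. A LiveBLAzer B/G FRET substrate was loaded for 2 h at room temperature before fluorescence reading.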

Test [18] addresses Vitamin D3 receptor (Homo sapiens) (UniProt P11473). Kind of test: qHTS assay to identify small molecule antagonists of the vitamin D receptor (VDR) signaling pathway (AID 743223; active means well fitted inhibition curve with a large enough effect in the signal ratio in the repeat runs, not every such curve was filed as active; the % refers to the signal ratio). The procedure, abridged: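 Beta-lactamase reporter read-out: FRET substrate fluorescence after 2 h at room temperature, following 16 h exposure of VDR-bla cells to test compound plus 3 nM (final) 1alpha,25-dihydroxyvitamin D3 agonist at 37C.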

Test [19] has as its target Peroxisome proliferator-activated receptor gamma (Homo sapiens) (UniProt P37231). Kind of test: qHTS assay to identify small molecule antagonists of the peroxisome proliferator-activated receptor gamma (PPARg) signaling pathway (AID 743191; calls by dose curve; further: series mostly up to about 63 µM; nearly all actives have a fitted effect of over 30% in size). A digest of the protocol:
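Beta-lactamase reporter under UAS control in HEK293H PPARg-bla cells; compound treatment 17 h at 37C. Read-out: fluorescence intensity after 1 h room-temperature incubation with LiveBLAzer B/G FRET substrate.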

Chain of Vitamin D3 receptor (Homo sapiens) (P11473 whole entry, looked up): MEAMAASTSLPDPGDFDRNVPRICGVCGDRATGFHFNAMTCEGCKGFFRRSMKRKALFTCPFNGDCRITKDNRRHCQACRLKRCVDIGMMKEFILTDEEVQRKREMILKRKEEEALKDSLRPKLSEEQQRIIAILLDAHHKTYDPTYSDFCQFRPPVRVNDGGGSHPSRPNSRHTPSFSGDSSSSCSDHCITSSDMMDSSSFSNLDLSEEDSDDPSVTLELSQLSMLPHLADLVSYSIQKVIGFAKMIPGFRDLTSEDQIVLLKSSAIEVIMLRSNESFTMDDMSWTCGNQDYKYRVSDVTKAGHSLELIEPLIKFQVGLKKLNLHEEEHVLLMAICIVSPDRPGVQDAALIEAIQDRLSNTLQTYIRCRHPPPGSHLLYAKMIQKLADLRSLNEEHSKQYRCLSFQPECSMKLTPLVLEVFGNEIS
Chain of Peroxisome proliferator-activated receptor gamma (Homo sapiens) (P37231 whole entry, looked up): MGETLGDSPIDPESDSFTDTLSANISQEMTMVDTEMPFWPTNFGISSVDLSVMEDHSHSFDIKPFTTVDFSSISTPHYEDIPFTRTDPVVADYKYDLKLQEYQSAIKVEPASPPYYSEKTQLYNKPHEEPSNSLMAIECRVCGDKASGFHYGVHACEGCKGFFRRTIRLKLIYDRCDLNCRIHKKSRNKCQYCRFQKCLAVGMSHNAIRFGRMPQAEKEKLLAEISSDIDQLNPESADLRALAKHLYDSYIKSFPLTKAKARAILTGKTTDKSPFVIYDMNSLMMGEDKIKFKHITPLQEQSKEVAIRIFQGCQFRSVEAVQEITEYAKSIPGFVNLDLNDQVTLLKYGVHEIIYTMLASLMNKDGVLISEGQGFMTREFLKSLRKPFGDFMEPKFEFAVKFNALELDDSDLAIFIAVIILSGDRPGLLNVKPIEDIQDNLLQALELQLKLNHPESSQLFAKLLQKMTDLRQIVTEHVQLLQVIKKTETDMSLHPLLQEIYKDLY
Chain of Bile acid receptor (Homo sapiens) (Q96RI1 whole entry, looked up): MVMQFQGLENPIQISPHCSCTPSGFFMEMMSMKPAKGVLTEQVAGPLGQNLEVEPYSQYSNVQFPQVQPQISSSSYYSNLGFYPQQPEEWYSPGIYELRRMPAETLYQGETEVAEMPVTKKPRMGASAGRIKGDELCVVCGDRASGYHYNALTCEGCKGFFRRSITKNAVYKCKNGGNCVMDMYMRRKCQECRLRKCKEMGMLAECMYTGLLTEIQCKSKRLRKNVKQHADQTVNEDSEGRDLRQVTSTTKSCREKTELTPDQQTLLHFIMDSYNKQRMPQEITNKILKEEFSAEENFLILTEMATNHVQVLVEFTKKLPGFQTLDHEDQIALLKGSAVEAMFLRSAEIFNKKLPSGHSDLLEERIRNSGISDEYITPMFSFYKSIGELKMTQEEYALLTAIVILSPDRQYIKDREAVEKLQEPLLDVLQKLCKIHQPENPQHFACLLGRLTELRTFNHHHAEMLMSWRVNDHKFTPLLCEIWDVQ
Chain of Peroxisome proliferator-activated receptor delta (Homo sapiens) (Q03181 whole entry, looked up): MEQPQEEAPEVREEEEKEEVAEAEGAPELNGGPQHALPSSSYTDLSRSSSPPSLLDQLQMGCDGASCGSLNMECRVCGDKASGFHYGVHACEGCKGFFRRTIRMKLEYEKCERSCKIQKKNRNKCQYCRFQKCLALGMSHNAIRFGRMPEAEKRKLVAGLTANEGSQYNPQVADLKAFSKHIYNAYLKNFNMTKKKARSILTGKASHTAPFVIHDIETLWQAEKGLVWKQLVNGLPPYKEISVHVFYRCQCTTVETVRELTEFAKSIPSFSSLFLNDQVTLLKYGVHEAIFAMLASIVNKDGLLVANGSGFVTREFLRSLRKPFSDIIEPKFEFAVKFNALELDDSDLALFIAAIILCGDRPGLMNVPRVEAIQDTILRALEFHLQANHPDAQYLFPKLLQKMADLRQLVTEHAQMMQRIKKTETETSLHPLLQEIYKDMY

Take `c1ccc2c(c1)Oc1ccccc1S2`: the Potency entry in [1], in test [2], in [3], in test [4], in [5] and in test [6] was “inactive” each time. For the same molecule, the Potency result in test [8], in [9], in [10], in test [11] and in test [13] was “inactive” throughout. The outcome in test [7] and in test [12] was inactive.

In the case of `Nc1ncnc2nc[nH]c12`, the Potency entry in test [1], in [14], in test [15], in [2], in test [4] and in [5] was “inactive” in each case. Also, the Potency result in [6], in test [8], in test [9], in test [16], in test [11] and in [13] was “inactive” in each case. Also, the result in test [7], in test [17], in test [12] and in [18] was inactive.

For `C#C[C@]1(O)CC[C@H]2[C@@H]3CCc4cc(OC)ccc4[C@H]3CC[C@@]21C`, the Potency entry in [1], in test [14], in [15], in [3], in [4] and in test [5] was “inactive” in each case. The Potency entry in test [8], in [9], in test [16], in test [10], in [11] and in test [13] was “inactive” throughout. In addition, the outcome in test [7], in test [17], in test [12] and in test [18] was inactive.

For `Cc1ccc(C(=O)c2cc(O)c(O)c([N+](=O)[O-])c2)cc1`, the Potency entry in test [1], in test [4], in test [5], in [6], in test [8] and in [10] was “inactive” each time. Besides, the Potency result in test [11] is “inactive”. Besides, the Potency in [3] was 9.69 µM (active). Besides, the molecule was classed as inactive in test [18].

Take `O=P(O)(O)O`: the Potency entry in [1], in test [15], in [3], in [4], in [5] and in test [6] was “inactive” in each case. Also, the Potency result in test [8], in test [16], in [10], in [11] and in test [13] was “inactive” in each case. Moreover, the molecule was classed as inactive in test [17], in [12] and in test [18].

In the case of `O=C(c1ccccc1)c1ccccc1O`, the Potency entry in test [1], in [14], in [19], in [15], in test [3] and in [4] was “inactive” in each case. The Potency result in test [5], in test [6], in [8], in test [11] and in [13] was “inactive” in each case. Also, the molecule was classed as inactive in [18].

For `Nc1ccccc1N`, the Potency in test [1] is 19.8 µM (active); in test [2], 0.788 µM (active). Moreover, the Potency entry in test [14], in test [15], in test [3], in test [4], in test [5] and in test [6] was “inactive” in each case. Besides, the Potency entry in [8], in test [9], in test [11] and in test [13] was “inactive” throughout. For the same molecule, the call in test [7] and in [12] was inactive.

Regarding `C/C=C/C(=O)O`, the Potency entry in test [1], in test [15], in test [3], in test [4], in test [5] and in test [6] was “inactive” in each case. In addition, the Potency entry in [8], in [11] and in test [13] was “inactive” in each case. In addition, the result in [12] and in test [18] was inactive.

Regarding `O=C(OCc1ccccc1)c1ccccc1O`, the Potency result in test [1], in [15], in test [2], in test [3], in [4] and in test [5] was “inactive” each time. Moreover, the Potency entry in test [6], in test [11] and in test [13] was “inactive” throughout. In addition, in [7], the molecule was called inactive.

`O=[N+]([O-])c1ccc2c(c1)Cc1ccccc1-2`: the Potency result in test [1], in test [14], in test [19], in test [15], in test [3] and in test [4] was “inactive” each time. For the same molecule, the Potency result in test [5], in test [6], in test [8], in [9], in [10] and in test [11] was “inactive” each time. Further, the Potency result in [13] is “inactive”. Further, the molecule was classed as inactive in [7].

As to `OC1CCCCCCCCCCC1`, the Potency entry in test [1], in test [14], in [19], in test [15], in test [3] and in test [4] was “inactive” in each case. For the same molecule, the Potency entry in test [5], in test [6], in test [8], in test [9], in test [10] and in [11] was “inactive” each time. The Potency entry in [13] is “inactive”. Also, the outcome in test [7] was inactive.

As to `CC(C)=CCC/C(C)=C\CO`, the Potency result in test [1], in [14], in [15], in test [3], in [4] and in [6] was “inactive” each time. The Potency entry in test [8], in test [16], in test [11] and in [13] was “inactive” in each case. The outcome in test [17] and in test [18] was inactive.

With `CCCCc1oc2ccccc2c1C(=O)c1cc(I)c(OCCN(CC)CC)c(I)c1`, the Potency entry in test [1] and in [4] was “inactive” each time. In addition, the Potency in test [15] is 13.9 µM (active); in test [3], 34.6 µM (active); in [6], 22.1 µM (active) and 16.8 µM (active); in test [8] it was 15.6 µM (active) and 23.7 µM (active); in test [10] it was 34.9 µM (active) and 18.8 µM (active); in [11], 34.9 µM (active) and 29.8 µM (active). The Potency in [13] was 15.6 µM (active) and 26.6 µM (active). Also, the molecule was called inactive in test [17].

As to `C=C(C)C(=O)OCCOC(=O)C(=C)C`, the Potency entry in test [1], in test [14], in test [19], in test [15], in test [3] and in test [4] was “inactive” throughout. The Potency result in test [5], in [6], in test [9], in [11] and in [13] was “inactive” throughout. Moreover, the molecule was classed as inactive in test [7] and in [12].
